Source: the supplement of paper PMC10849652
The full data set covers some 8,800 targets. This sample favours those with a hit. About 0.5% of all pairs of compound and target were hits. A number with no mark means an inactive call.

How the values were obtained:
Experiment in all cases: log2 fold change, soluble protein after heating vs DMSO (PISA); higher = thermal stabilisation; K562 lysate, 10 uM; active = over 0.2 and 3.5 SD of the protein, either way, in both replicates (recomputed)
lapatinib = compound: CS(=O)(=O)CCNCc1ccc(-c2ccc3ncnc(Nc4ccc(OCc5cccc(F)c5)c(Cl)c4)c3c2)o1 [lapatinib]
Outline: (§1)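 To prepare the extract, K562 pellets were dounce-homogenised in PBS pH 7.4 with 1 mM MgCl2, giving crude material at 1 mg/mL protein. This was treated with 10 μM compound for 30 min, then heated in aliquots for 3 min over 48°C-58°C before pooling and addition of NP-40 to 0.5% at 4°C. Centrifugation at 21,000xg for 90 min left soluble protein in the supernatant, which TMTpro 16plex LC-MS/MS quantified with equalised channel sums. Results are log-two fold changes in thermal stability compared with solvent controls, from duplicates.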

pictilisib = compound: CS(=O)(=O)N1CCN(Cc2cc3nc(-c4cccc5[nH]ncc45)nc(N4CCOCC4)c3s2)CC1 [pictilisib]
Outline: as §1

crizotinib = compound: C[C@@H](Oc1cc(-c2cnn(C3CCNCC3)c2)cnc1N)c1c(Cl)ccc(F)c1Cl [crizotinib]
Outline: as §1

[1] = compound: C[C@H](C1=CC=C(C=C1)C(=O)NC2=C3C=CNC3=NC=C2)N
Outline: as §1

duvelisib = compound: C[C@H](Nc1ncnc2nc[nH]c12)c1cc2cccc(Cl)c2c(=O)n1-c1ccccc1 [duvelisib]
Outline: as §1

gandotinib = compound: Cc1cc(Nc2cc(CN3CCOCC3)c3nc(C)c(Cc4ccc(Cl)cc4F)n3n2)n[nH]1 [gandotinib]
Outline: as §1

tozasertib = compound: Cc1cc(Nc2cc(N3CCN(C)CC3)nc(Sc3ccc(NC(=O)C4CC4)cc3)n2)n[nH]1 [tozasertib]
Outline: as §1

doramapimod = compound: Cc1ccc(-n2nc(C(C)(C)C)cc2NC(=O)Nc2ccc(OCCN3CCOCC3)c3ccccc23)cc1 [doramapimod]
Outline: as §1

bafetinib = compound: Cc1ccc(NC(=O)c2ccc(CN3CC[C@H](N(C)C)C3)c(C(F)(F)F)c2)cc1Nc1nccc(-c2cncnc2)n1 [bafetinib]
Outline: as §1

[2] = compound: Cc1cccc(CC(=O)N2CCc3c2ccc(-c2cn(C)c4ncnc(N)c24)c3F)n1
Outline: as §1

Sequence of UniProt O95644 (O95644 whole entry, looked up): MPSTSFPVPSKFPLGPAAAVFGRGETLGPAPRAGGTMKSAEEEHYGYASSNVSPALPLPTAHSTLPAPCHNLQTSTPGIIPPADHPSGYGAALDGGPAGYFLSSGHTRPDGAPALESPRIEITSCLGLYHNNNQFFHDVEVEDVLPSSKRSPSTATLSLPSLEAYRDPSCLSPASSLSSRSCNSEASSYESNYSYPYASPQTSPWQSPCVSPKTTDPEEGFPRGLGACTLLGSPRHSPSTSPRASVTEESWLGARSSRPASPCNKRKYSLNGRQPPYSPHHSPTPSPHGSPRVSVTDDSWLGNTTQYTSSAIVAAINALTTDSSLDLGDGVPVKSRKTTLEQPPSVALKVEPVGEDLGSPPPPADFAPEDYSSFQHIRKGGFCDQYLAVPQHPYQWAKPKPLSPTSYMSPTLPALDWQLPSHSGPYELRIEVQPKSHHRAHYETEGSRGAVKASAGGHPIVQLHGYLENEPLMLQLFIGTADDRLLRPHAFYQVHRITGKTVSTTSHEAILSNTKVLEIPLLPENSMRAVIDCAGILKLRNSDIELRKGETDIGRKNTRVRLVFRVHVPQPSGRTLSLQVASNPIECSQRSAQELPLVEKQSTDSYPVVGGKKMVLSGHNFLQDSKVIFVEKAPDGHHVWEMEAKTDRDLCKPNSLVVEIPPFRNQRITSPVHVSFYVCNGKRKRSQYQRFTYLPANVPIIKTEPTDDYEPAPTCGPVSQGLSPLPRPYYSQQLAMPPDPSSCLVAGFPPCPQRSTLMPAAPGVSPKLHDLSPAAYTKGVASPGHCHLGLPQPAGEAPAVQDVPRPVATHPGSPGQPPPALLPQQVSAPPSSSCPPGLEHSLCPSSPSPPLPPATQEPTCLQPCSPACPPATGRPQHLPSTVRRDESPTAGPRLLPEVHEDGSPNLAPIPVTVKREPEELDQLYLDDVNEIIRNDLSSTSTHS
Sequence of UniProt Q8WUM0 (Q8WUM0 whole entry, looked up): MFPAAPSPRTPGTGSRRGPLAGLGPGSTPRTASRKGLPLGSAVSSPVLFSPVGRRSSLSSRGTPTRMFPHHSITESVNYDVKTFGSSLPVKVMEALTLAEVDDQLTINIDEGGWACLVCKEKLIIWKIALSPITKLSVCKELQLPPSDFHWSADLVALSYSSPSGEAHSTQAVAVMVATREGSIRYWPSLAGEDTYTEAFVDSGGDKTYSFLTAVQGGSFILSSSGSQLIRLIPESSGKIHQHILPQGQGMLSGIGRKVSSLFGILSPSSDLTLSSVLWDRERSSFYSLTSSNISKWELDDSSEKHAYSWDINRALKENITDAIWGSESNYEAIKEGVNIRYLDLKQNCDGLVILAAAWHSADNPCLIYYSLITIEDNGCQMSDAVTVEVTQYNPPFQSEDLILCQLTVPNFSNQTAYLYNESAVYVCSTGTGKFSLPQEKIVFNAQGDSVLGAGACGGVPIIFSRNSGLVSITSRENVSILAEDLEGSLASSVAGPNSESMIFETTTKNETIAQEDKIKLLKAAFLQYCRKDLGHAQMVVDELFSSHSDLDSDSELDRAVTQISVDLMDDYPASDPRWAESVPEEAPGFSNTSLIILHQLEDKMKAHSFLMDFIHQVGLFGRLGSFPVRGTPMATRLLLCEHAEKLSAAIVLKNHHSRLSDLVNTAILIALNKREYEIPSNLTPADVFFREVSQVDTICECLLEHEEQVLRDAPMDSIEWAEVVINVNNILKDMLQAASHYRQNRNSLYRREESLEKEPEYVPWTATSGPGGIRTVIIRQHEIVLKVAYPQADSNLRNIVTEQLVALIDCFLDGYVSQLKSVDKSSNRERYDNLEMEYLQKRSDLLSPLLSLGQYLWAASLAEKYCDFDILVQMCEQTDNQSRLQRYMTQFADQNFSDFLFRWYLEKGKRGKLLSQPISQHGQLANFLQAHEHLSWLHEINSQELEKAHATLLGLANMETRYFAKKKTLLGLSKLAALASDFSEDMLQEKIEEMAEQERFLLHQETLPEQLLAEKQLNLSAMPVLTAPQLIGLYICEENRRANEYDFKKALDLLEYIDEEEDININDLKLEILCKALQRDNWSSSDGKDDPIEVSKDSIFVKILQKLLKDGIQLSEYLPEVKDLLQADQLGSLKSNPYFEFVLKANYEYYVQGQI
Sequence of UniProt Q9UBD5 (Q9UBD5 whole entry, looked up): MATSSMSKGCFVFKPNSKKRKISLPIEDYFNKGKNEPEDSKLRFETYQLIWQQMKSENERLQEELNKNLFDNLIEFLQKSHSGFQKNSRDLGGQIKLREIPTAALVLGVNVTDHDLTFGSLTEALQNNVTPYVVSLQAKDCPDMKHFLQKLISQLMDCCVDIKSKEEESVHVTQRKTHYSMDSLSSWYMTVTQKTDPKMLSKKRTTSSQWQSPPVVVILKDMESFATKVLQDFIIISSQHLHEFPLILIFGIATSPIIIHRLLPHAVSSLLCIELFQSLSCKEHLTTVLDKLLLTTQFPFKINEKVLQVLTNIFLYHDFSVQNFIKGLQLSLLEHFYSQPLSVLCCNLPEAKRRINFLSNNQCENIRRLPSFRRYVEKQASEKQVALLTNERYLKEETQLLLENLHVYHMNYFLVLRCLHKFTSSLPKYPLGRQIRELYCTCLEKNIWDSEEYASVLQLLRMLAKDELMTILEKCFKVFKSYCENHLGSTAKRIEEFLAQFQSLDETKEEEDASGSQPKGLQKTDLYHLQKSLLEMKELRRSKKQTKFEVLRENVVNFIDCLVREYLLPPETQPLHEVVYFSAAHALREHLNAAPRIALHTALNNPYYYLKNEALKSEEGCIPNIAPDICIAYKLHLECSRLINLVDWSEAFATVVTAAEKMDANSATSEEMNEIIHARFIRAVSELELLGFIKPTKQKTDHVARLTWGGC
Sequence of UniProt Q6IBW4 (Q6IBW4 whole entry, looked up): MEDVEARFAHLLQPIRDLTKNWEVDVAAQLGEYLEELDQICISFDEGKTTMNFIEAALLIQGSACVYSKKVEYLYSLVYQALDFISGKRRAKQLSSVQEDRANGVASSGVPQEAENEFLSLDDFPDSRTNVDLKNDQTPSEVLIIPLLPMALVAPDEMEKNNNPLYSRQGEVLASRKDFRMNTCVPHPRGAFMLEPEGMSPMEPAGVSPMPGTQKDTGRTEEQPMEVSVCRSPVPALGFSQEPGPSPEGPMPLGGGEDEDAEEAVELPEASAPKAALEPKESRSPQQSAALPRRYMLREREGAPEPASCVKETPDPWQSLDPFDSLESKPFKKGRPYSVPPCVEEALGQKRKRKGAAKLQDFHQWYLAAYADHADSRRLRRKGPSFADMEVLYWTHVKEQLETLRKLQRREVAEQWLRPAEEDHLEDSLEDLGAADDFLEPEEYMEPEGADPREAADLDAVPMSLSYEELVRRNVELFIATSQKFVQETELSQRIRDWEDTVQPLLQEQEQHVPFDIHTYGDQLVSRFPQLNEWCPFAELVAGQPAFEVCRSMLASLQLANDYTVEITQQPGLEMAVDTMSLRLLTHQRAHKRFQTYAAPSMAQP
Sequence of UniProt Q9H3P2 (Q9H3P2 whole entry, looked up): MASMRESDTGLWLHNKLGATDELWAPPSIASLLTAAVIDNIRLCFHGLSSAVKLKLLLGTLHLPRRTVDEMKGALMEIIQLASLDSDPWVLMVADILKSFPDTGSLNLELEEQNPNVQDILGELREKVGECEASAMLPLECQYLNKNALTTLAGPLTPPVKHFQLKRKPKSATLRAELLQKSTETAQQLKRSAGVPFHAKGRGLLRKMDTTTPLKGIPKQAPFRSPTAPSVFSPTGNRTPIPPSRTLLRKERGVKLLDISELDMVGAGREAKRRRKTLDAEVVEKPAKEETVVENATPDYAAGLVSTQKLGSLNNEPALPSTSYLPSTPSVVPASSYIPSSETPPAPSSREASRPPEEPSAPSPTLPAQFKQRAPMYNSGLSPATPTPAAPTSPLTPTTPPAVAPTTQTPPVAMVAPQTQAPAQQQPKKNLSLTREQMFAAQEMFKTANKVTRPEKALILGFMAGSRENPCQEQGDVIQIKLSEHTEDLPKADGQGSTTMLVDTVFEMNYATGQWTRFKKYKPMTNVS
Sequence of UniProt Q9H4L5 (Q9H4L5 whole entry, looked up): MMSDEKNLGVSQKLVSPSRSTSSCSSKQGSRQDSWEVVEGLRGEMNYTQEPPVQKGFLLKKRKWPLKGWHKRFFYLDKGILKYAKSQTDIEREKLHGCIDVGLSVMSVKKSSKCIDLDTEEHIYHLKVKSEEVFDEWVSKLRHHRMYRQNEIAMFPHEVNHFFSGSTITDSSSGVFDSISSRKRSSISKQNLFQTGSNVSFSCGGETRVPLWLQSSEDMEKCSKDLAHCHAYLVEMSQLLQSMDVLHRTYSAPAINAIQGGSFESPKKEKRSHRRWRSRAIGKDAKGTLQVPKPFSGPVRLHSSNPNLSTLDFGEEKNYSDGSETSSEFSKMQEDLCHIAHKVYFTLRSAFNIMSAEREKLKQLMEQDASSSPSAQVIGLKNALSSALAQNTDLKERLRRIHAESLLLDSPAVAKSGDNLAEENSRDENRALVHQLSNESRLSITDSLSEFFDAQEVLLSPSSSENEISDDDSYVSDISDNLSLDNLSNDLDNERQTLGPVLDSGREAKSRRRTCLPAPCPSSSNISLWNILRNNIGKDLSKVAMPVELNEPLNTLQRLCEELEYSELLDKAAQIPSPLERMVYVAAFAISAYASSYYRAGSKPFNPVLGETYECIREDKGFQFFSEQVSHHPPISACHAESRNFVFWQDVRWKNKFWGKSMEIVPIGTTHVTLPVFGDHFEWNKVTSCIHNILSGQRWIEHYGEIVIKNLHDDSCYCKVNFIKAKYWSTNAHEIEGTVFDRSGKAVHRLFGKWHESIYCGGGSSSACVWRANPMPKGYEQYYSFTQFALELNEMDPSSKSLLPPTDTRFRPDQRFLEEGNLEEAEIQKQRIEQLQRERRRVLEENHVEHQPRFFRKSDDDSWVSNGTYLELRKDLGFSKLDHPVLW
Sequence of UniProt Q9BV86 (Q9BV86 whole entry, looked up): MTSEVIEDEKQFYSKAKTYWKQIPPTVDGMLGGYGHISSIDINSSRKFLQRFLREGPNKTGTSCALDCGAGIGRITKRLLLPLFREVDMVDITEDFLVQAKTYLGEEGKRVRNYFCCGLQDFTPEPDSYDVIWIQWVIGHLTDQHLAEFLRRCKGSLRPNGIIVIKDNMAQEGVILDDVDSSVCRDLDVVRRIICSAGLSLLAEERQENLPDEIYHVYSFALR

Target	log2 fold change (lapatinib)	log2 fold change (pictilisib)	log2 fold change (crizotinib)	log2 fold change [1]	log2 fold change (duvelisib)	log2 fold change (gandotinib)	log2 fold change (tozasertib)	log2 fold change (doramapimod)	log2 fold change (bafetinib)	log2 fold change [2]
MRPL51 (UniProt Q4U2R6)	-0.051	-0.016	0.056	-0.201	-0.004	0.058	0.083	-0.247	0.02	0.091
NCAPH2 (UniProt Q6IBW4)	-0.075	-0.023	-0.04	-0.01	-0.03	-0.052	0.058	-0.051	-0.036	0.185
NFATC2 (UniProt Q13469)	-0.003	0.03	-0.021	0.085	-0.017	0.133	0	0.059	-0.02	0.117
NUP133 (UniProt Q8WUM0)	-0.007	-0.01	-0.093	-0.075	-0.01	0.251 (active)	0.042	0.061	-0.074	0.218
NTMT1 (UniProt Q9BV86)	-0.008	-0.008	-0.009	0.079	-0.026	-0.113	-0.041	0.025	0.025	-0.045
NUDT5 (UniProt Q9UKK9)	0.003	-0.036	0.007	-0.299 (active)	0.051	0.211	-0.018	-0.015	-0.016	0.212
MRPL58 (UniProt Q14197)	0.035	-0.034	-0.063	0.365 (active)	-0.034	-0.009	0.045	-0.026	-0.03	-0.119
NACC1 (UniProt Q96RE7)	-0.032	0.034	0.01	-0.066	-0.002	0.006	-0.015	-0.011	-0.078	0.044
NTMT1 (UniProt S4R338)	0.082	–	–	–	–	–	–	–	–	–
NELFCD (UniProt Q8IXH7)	-0.035	-0.048	-0.043	0.074	0.017	-0.087	-0.025	0.045	-0.105	-0.029
NUP93 (UniProt Q8N1F7)	-0.011	-0.029	-0.03	-0.027	-0.03	-0.158	0.015	0.022	-0.054	0.07
NFIC (UniProt P08651)	-0.004	0.109	0.007	-0.361	-0.002	0.237	0.035	0.139	-0.038	0.003
MRPS31 (UniProt Q92665)	0.012	0.012	-0.02	-0.002	-0.015	-0.006	0.033	0.047	-0.009	0.051
OSBPL3 isoform 2 (UniProt Q9H4L5)	0.073	-0.039	0.014	-0.045	0.03	-0.052	-0.005	0.107	0.269	0.035
NUDT4 (UniProt Q9NZJ9)	-0.01	-0.055	0.032	0.166	-0.039	-0.188	-0.022	-0.076	0.117	-0.304 (active)
OAT (UniProt P04181)	-0.02	0.021	-0.034	-0.066	-0.025	0.063	0.01	-0.029	0	0.044

Target	log2 fold change (lapatinib)	log2 fold change (pictilisib)	log2 fold change (crizotinib)	log2 fold change [1]	log2 fold change (duvelisib)	log2 fold change (gandotinib)	log2 fold change (tozasertib)	log2 fold change (doramapimod)	log2 fold change (bafetinib)	log2 fold change [2]
OARD1 (UniProt Q9Y530)	-0.001	-0.011	-0.003	-0.022	-0.015	-0.012	0.042	0.035	-0.023	0.037
NUF2 (UniProt Q9BZD4)	-0.002	-0.028	-0.024	-0.023	-0.019	-0.103	0.023	0.008	-0.087	0.053
ORC3 isoform 2 (UniProt Q9UBD5)	-0.014	-0.011	-0.119	-0.008	-0.025	-0.097	-0.024	-0.009	-0.046	0.001
NBEAL2 (UniProt Q6ZNJ1)	-0.065	-0.016	-0.069	-0.006	0.04	-0.157	0.02	0.008	-0.056	0.072
NUP160 (UniProt Q12769)	0.004	-0.046	-0.028	0.003	-0.007	-0.102	0.015	0.032	-0.059	-0.007
NFATC1 (UniProt O95644)	-0.003	-0.088	-0.111	-0.136	0.007	0.132	-0.002	0.017	-0.043	0.179
NOSTRIN (UniProt Q8IVI9)	-0.022	-0.011	0.06	0.017	0.047	-0.047	0.058	-0.03	-0.078	-0.012
MTHFD1L (UniProt B7ZM99)	-0.075	-0.036	-0.036	0.017	0.026	-0.039	0.002	0.035	-0.054	0.018
MYO1C (UniProt O00159)	-0.078	0.007	-0.09	0.027	0.075	-0.036	0.014	0.065	0.068	-0.023
NELFA (UniProt Q9H3P2)	-0.031	0.021	0.018	0.06	-0.018	-0.079	0.048	0.022	-0.048	-0.003
MTHFD1 (UniProt V9GZ32)	-0.067	–	–	–	–	–	–	–	–	–
NADK2 (UniProt Q4G0N4)	0.02	-0.028	-0.005	-0.04	0.03	0.004	0.012	-0.002	0.01	0.017
PANK2 (UniProt Q9BZ23)	0.079	0.143	-0.073	-0.023	-0.126	0.077	0.008	-0.008	-0.029	0.095
NTPCR (UniProt Q9BSD7)	-0.003	-0.028	-0.071	0.031	-0.003	-0.094	-0.028	0.011	-0.044	-0.052
PAGE4 (UniProt O60829)	-0.012	-0.05	-0.028	0.344 (active)	0.091	-0.102	-0.023	0.11	-0.004	-0.134
